ADAM10 inh: ADAM10 inhibition, QFRET primary screen; O14672; recombinant ADAM10, EDANS/DABCYL FRET peptide cleavage, 3 h; inhibition, % at 7 µM; 370,000 tested, 0.62% active;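 active = inhibition above a per-campaign cutoff equal to the mean of compounds falling between control-based bounds plus 3 SD, cut at about 20% in these data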;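 also: 0% = DMSO wells while the 100% control is not disclosed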
Target sequence (O14672 214-748 limits assumed): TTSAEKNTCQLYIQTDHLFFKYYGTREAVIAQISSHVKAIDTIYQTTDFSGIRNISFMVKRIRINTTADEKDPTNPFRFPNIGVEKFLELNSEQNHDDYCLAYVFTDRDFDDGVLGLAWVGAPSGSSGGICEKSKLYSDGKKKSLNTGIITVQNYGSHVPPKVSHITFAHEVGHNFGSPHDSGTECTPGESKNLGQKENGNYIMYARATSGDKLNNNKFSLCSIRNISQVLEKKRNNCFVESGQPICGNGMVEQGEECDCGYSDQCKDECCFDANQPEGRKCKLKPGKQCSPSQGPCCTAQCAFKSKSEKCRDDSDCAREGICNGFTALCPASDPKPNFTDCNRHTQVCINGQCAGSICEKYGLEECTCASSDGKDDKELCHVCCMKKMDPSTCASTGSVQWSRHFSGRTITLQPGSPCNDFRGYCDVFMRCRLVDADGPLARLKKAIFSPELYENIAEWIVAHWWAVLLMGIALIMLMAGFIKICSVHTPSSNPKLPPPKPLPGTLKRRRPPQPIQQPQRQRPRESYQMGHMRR
PLCb3 inh: PLC-beta3 (human) inhibition, primary screen | Purified PLC-beta3, fluorogenic substrate, fluorescence | 370,000 tested, 0.18% active | inhibition, % at 12.2 µM | Q01970; in the data active = inhibition above about 11%;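 also: 0% = median of compound wells on plate and 100% = full blocker control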
KLK7 zymogen act: activators of human kallikrein-7 zymogen | P49862 | purified proKLK7, EDANS-DABCYL substrate fluorescence; 100% is mature enzyme control, 0% vehicle | activation, % at 7 µM | 370,000 tested, 0.9% active | AID 652039;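 active = activation above the mean of all tested compounds plus 3 SD, computed per campaign excluding outliers beyond control limits, cut at about 13% in these data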
PLC-gamma1 inh: inhibitors of human phospholipase C gamma1; inhibition, % at 12.2 µM; purified PLC-gamma1, fluorogenic substrate, fluorescence; P19174; 370,000 tested, 0.84% active; AID 720700; in the data active = inhibition above about 9.5%
ADAM17 inh: inhibits human ADAM17 | P78536 | recombinant ADAM17, EDANS/DABCYL FRET peptide cleavage | inhibition, % at 6.95 µM | 370,000 tested, 0.83% active | AID 720648;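 active = inhibition above the mean of compounds lying between control limits plus 3 SD, set per campaign, cut at about 8.5% in these data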;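 also: 0% = DMSO-only wells as the low control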
ADAM10 counter: inhibits human ADAM10 in ADAM17 exosite counter-screen. inhibition, % at 6.95 µM. 2,900 tested, 47% active. recombinant ADAM10, EDANS/DABCYL FRET peptide cleavage, 3 h. AID 743256. shares compounds with ADAM17 inh;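 active = mean inhibition over the triplicate runs exceeds the activity threshold set in the earlier primary screen, cut at about 20% in these data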;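 also: 0% = DMSO wells and 100% = marimastat wells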
ADAM17 confirm: human ADAM17 inhibition, confirmation | shares compounds with ADAM17 inh | recombinant ADAM17, EDANS/DABCYL QFRET peptide cleavage | inhibition, % at 6.95 µM | 2,900 tested, 65% active;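 active = mean inhibition across replicates above the hit cutoff set in the primary screen, cut at about 8.5% in these data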;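 also: 0% = DMSO wells and 100% = marimastat wells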
Active calls of the source: *; . = no result given. Rows were chosen to be rich in hits. Some 2.9% of all compounds tested hit in one or more screens of this group.

SMILES | ADAM10 inh | PLCb3 inh | KLK7 zymogen act | PLC-gamma1 inh | ADAM17 inh | ADAM10 counter | ADAM17 confirm
CC(C)NC(=O)N(C)C[C@H]1Oc2ccc(NC(=O)Cc3ccccc3)cc2C(=O)N([C@H](C)CO)C[C@@H]1C | 1 | 3 | 1 | 1 | 9.1* | -9 | 1
C[C@H](NC(=O)c1nc[nH]c1C(=O)NCc1ccc(CNC(=O)OC(C)(C)C)cc1)C(=O)OCc1ccccc1 | 15 | 3 | 1 | 3 | 10* | 37* | 21*
CCOc1ccc(Oc2ccc(NS(=O)(=O)c3cc(C(=O)O)ccc3Cl)cc2)cc1 | -1 | -13 | -1 | 7 | 14* | 5 | 11*
N#Cc1ccc(CSc2nnc(-c3cccnc3)n2-c2ccccc2)cc1 | 0 | 3 | 0 | 5 | 0 | . | .
COC(=O)c1cc2oc(C)cc2n1CC(=O)Nc1cc(C)cc(C)c1 | 8 | -6 | 5 | 0 | 9.6* | -17 | -6
CCCc1nc2oc3c(NCCOCCO)ncnc3c2c2c1COC(C)(C)C2 | -111 | -11 | 0 | -8 | -26 | . | .
Cc1cc(N)ccc1-n1nc2ccccc2n1 | -10 | -127 | -1 | -110 | -8 | . | .
CC(=O)Nc1ccc(S(=O)(=O)NC(C)CCc2ccccc2)cc1 (stereo unspecified) | 3 | 0 | -1 | 1 | -4 | . | .
CCOc1ccc(C(=O)c2nc3c(n2O)CCCC3)cc1 | 1 | 3 | 0 | 4 | 9.8* | 7 | 9.7*
CC1C(=O)C(C)C(c2cc(Cl)ccc2O)NC1c1cc(Cl)ccc1O (stereo unspecified) | 18 | 1 | 0 | 4 | 9.6* | 32* | 17*
O=C1NC2(CCCC2)N=C1c1ccc(Cl)cc1 | 15 | 4 | -1 | 3 | 9.6* | 12 | 5
O=C(CSc1nnc(-c2ccccc2)n1-c1ccc(Cl)cc1)Nc1ccccc1-c1ccccc1 | 19 | 3 | 1 | 9 | 11* | 21* | 14*
O=C(Nc1ccccc1)C1=C[C@@H](C2CCCCC2)C[C@@H](OCc2ccc(CO)cc2)O1 | 18 | 2 | 0 | 5 | 8.7* | 19 | 13*
NC(=O)c1nn2c(C(F)(F)F)cc(-c3ccccc3)nc2c1Br | -10 | -41 | -4 | -22 | 5 | . | .
CC[C@]12c3[nH]c4ccccc4c3CCN1C(=O)C(CC(=O)NCc1ccco1)C[C@@H]2C(=O)N1CCN(C(=O)c2ccco2)CC1 (stereo partly specified) | -4 | -2 | 0 | -1 | -4 | . | .
O=S(=O)(NCCc1csc(-c2ccc(C(F)(F)F)cc2)n1)c1ccc2c(c1)OCCO2 | -3 | -5 | -1 | -2 | 9.3* | 8 | 10*
O=c1cc(COn2nnc3ccc(C(F)(F)F)cc32)nc2sccn12 | 16 | 7 | -1 | 7 | 11* | 7 | 8.9*
CC(C)(C)c1ccc(NC(=O)COC(=O)c2ccc(NS(=O)(=O)c3ccc(F)c(F)c3)cc2)cc1 | 14 | -5 | 0 | -2 | 9.6* | 42* | 20*
O=C(Nc1nn(Cc2ccc(Cl)cc2)cc1Br)c1ccc(COc2ccccc2Cl)o1 | 17 | -1 | -1 | -3 | 10* | 33* | 18*
COC(=O)C(NC(=O)CN1C(=O)c2ccccc2C1=O)c1ccc(O)c(OC)c1 (stereo unspecified) | -7 | -5 | 0 | -1 | -4 | . | .
O=C(c1ccc(Cl)c(Cl)c1)N1CCC(=O)N(C(COCc2cccc(C(F)(F)F)c2)Cc2ccccc2)CC1 (stereo unspecified) | 3 | -2 | 0 | -3 | 5 | . | .
Cc1c(C=O)c2ccccn2c1C(=O)c1ccc(F)cc1 | 12 | -36 | 0 | -15 | 10* | -4 | 3
COc1ccc(C2c3c(-c4ccccc4O)n[nH]c3C(=O)N2Cc2ccco2)cc1 (stereo unspecified) | 16 | -6 | 0 | 1 | 8 | . | .
O=C(CSc1nnc(-c2ccc(Cl)cc2)n1Cc1ccco1)Nc1cccc2ccccc12 | -11 | -2 | 0 | 0 | -1 | . | .
CC(=O)Nc1cccc(NC(=O)CSc2nc3c(=O)n(C)c(=O)n(C)c3n2C)c1 | -13 | -5 | 0 | 1 | 2 | . | .
SMILES | ADAM10 inh | PLCb3 inh | KLK7 zymogen act | PLC-gamma1 inh | ADAM17 inh | ADAM10 counter | ADAM17 confirm
Cc1ccc(NC(=O)CCNC(=O)c2ccc(Br)cc2)nc1 | -1 | -2 | 0 | 0 | -1 | . | .
O=C(NCc1ccc(Cl)c(Cl)c1)c1cc(C2CCCCN2C(=O)C2CCCCC2)on1 (stereo unspecified) | 17 | 0 | 1 | 9 | 10* | 8 | 8
CC1(C)C(=O)Nc2ccccc2N1C(=O)COC(=O)COc1cccc(C(F)(F)F)c1 | 12 | -4 | 0 | 1 | 6 | . | .
CCOC(=O)/C=C1\CN(Cc2ccc(OC)cc2)S(=O)(=O)c2ccccc21 | 17 | 6 | 1 | 5 | 9.7* | 15 | 15*
CC(C)c1cccc(-c2csc(C(O)c3cccc(Cl)c3)n2)c1 (stereo unspecified) | 12 | 6 | 0 | 2 | 9.7* | 19 | 13*
CCCCOc1ccc(C(=O)n2ccc3ccc(-c4ccc5ccn(Cc6ccccc6)c5c4)cc32)cc1 | -18 | -21 | 4 | -20 | -7 | . | .
CCOC(=O)c1c(O)cc(OC)cc1CCc1ccccc1 | -2 | 3 | 0 | 4 | 9.9* | 9 | 8
Cc1cc(NS(=O)(=O)c2ccc3c(c2)CCC(=O)N3)ccc1Cl | 8 | -3 | . | -1 | 4 | . | .
Cc1ccccc1C(=O)NC=C1C(=O)OC(C)(C)OC1=O | -2 | 0 | 0 | -3 | 1 | . | .
NC(=O)C1(N2CCCCC2)CCN(S(=O)(=O)c2ccc(Cl)s2)CC1 | 6 | -4 | 1 | 6 | -5 | . | .
COc1ccc(-c2nc(NC(=O)C3CC(=O)N(Cc4ccco4)C3)sc2C)cc1 (stereo unspecified) | -4 | -44 | 1 | -27 | 9.1* | 10 | 7
C[C@@H](OC(=O)N1CCCCC1)[C@H]1O[C@]2(C)CCCC[C@H]1O2 | 9 | 7 | 0 | 11* | 9.4* | 13 | 9
Cc1c(C(=O)N2CCN(S(=O)(=O)c3ccccc3)CC2)oc2ccc(Br)cc12 | 12 | -1 | 1 | 6 | 10* | 24* | 14*
Clc1ccc(-n2c(SC/C=C/c3ccccc3)nnc2-c2cccnc2)cc1 | 19 | 4 | 0 | 7 | 14* | 1 | 6
COc1ccccc1NC(=O)N(C)C[C@@H]1OCc2cnnn2CCCC(=O)N([C@@H](C)CO)C[C@H]1C | -1 | 9 | 1 | 8 | 8.8* | -5 | -2

High-throughput results as filed in PubChem BioAssay.
